About 8,600 (12%) of roughly 69,000 compounds showed an effect of 50% or more. What follows is part of a selection rich in strong results, with near analogues and random picks from the rest.
System: Plasmodium berghei
Assay: Screen against P. berghei liver stage (PbLuc), transformed with Luciferase, at 10uM
Type: functional, HepG2
Conditions: tested at 10 uM

Point of comparison: `Cc1nnsc1C(=O)NCc1cccnc1N(C)C`, INHIBITION 51.5%. Against it:
- CSC(C)C(=O)NCCC(=O)N1CCN(c2ccccn2)CC1 (stereo not drawn) — lower, 39.2%
- Cc1cc(CN(C)CC2(O)CCCN(CCC3CCCCC3)C2=O)no1 (stereo not drawn) — lower, 32.3%
- CN(Cc1ccccc1)CC1(O)CCCN(Cc2ccc(F)cc2)C1=O (stereo not drawn) — lower, 31.1%
- O=C1N(CCC2CCCCC2)CCCC1(O)CNCCc1ccccc1 (stereo not drawn) — higher, 56.9%
- O=C1N(CCCc2ccccc2)CCCC1(O)CNCC1CCCCC1 (stereo not drawn) — lower, 39.5%
- O=C1NCCN1CCNCC1(O)CCCN(CCC2CCCCC2)C1=O (stereo not drawn) — lower, -48.7%
- CN(Cc1ccccc1)CC1(O)CCCN(CCC2CCCCC2)C1=O (stereo not drawn) — higher, 63.7%
- CN(Cc1cccnc1)CC1(O)CCCN(CC(C)(C)C)C1=O (stereo not drawn) — lower, 44.7%
- CN(Cc1ccccc1)CC1(O)CCCN(CC(C)(C)C)C1=O (stereo not drawn) — higher, 51.8%
- CN(Cc1ccc(F)cc1)CC1(O)CCCN(CC(C)(C)C)C1=O (stereo not drawn) — lower, 28.5%
- Cc1nc(CN2CCCC(N(C)CC3(O)CCCCC3)C2)no1 (stereo not drawn) — lower, -3.2%
- Cc1cccc(CN2CCS(=O)(=O)[C@@H]3CCN(S(C)(=O)=O)CC[C@@H]32)n1 — lower, 39.3%
- CC(C)c1cc(C(=O)NCCN2CCCCC2CO)on1 (stereo not drawn) — lower, 15%
- CCN1CCCC12CCN(C(=O)c1ccsc1)CC2 — lower, 36.9%
- O=C(c1cc2c(s1)CCC2)N1CCCC1c1noc(C2CC2)n1 (stereo not drawn) — lower, -56.7%
- Cc1nnc(NC(=O)NCc2ccc(N3CCOCC3)nc2)s1 — lower, -43.6%
- CC(O)CNCc1c(C(C)C)nn(C)c1N1CCOCC1 (stereo not drawn) — lower, 3.8%
- CCOC(=O)CC(c1cccc(OC)c1OC)c1c(C)[nH][nH]c1=O (stereo not drawn) — lower, 3.6%
- c1cnc(NC2COC3(CCN(Cc4cc[nH]n4)CC3)C2)nc1 (stereo not drawn) — lower, 26.3%
- O=C(NC[C@]12COC[C@H]1CN(Cc1nccs1)C2)c1ccccc1 — lower, 23.7%
- Cc1cc(CN2C[C@@H]3COC[C@]3(CNC(=O)c3ccco3)C2)no1 — lower, 20.6%
- Cn1cc(CN2C[C@@H]3COC[C@]3(CNC(=O)c3ccccc3)C2)cn1 — lower, 30.3%
- O=C(NC[C@]12COC[C@H]1CN(Cc1ccncc1)C2)c1ccco1 — lower, 18.2%
- O=C(NC[C@]12COC[C@H]1CN(Cc1ccco1)C2)c1ccccc1 — higher, 54.7%
- Cc1ccsc1CN1C[C@@H]2COC[C@]2(CNC(=O)c2ccco2)C1 — higher, 63.7%
- Cn1cc(CN2C[C@@H]3COC[C@]3(CNC(=O)c3ccco3)C2)cn1 — higher, 52%
- Cc1ncsc1CN1C[C@@H]2COC[C@]2(CNC(=O)c2ccco2)C1 — lower, 14.8%
- O=C(NC[C@]12COC[C@H]1CN(CC1CCOCC1)C2)c1ccccc1 — lower, 30.3%
- Cn1ccnc1CN1CCCN(C(=O)c2ccc(O)nc2)CC1 — lower, -24.3%
- CN(C)S(=O)(=O)NCc1nn(CCN2CCCC2)c(=O)c2ccccc12 — lower, 5.03%
- Cc1nn(C)c2ncnc(NCc3nncn3C3CCCCC3)c12 — lower, -58.1%
- CC(C)c1cc(C(=O)N2C[C@@H]3CC[C@H]2CN(Cc2ccccn2)C3)no1 — lower, 41.8%
- CC(NC(=O)c1ccsc1)c1ccc2c(c1)NC(=O)CO2 (stereo not drawn) — lower, 29.25%
- Cc1cc(C)n(CCNC(=O)c2cc(C3CC3)n[nH]2)n1 — lower, 20.8%
- CCC(CC)C(=O)n1ccn(S(=O)(=O)c2ccc(C)cc2)c1=O — lower, 14.3%
- Cn1c2c(ccc1=O)CCN(Cc1ccoc1)CC2 — lower, -93%
- c1csc(N2CCCN(Cc3noc(C4CC4)n3)CC2)n1 — lower, 7.67%
- O=C(NCc1cccnc1)N1CCn2c(Cn3cccn3)cnc2C1 — higher, 57.9%
- O=C(NCc1ccccc1)N1CCn2c(Cn3cccn3)cnc2C1 — lower, 39.2%
- O=C([C@@H]1CCCO1)N1CCn2c(Cn3cccn3)cnc2C1 — lower, 28.7%
- O=S(=O)(C1CC1)N1CCn2c(Cn3cccn3)cnc2C1 — lower, 41%
- c1cnn(Cc2cnc3n2CCN(CC2CCCCC2)C3)c1 — higher, 59%
- N#Cc1ccc(C(=O)N2CCn3c(Cn4cccn4)cnc3C2)cc1 — lower, 7.11%
- O=C(NC1CC1)N1CCn2c(Cn3cccn3)cnc2C1 — lower, 24.1%
- O=C(N1CCCC1)N1CCn2c(Cn3cccn3)cnc2C1 — lower, 38.1%
- CN(C)C(=O)N1CCn2c(Cn3cccn3)cnc2C1 — higher, 62.5%
- CC1CCN(C(=O)c2cnc(CC3CCCN(C)C3)cn2)CC1 (stereo not drawn) — lower, 24.4%
- Cc1cccc(CN2Cc3[nH]nc(COc4cccnc4)c3C2)n1 — lower, 34.9%
- CCS(=O)(=O)CCNC(=O)NC(C)c1ccc(C)s1 (stereo not drawn) — lower, 17%
- Cc1oc(C(=O)O)cc1S(=O)(=O)Nc1ccccc1F — lower, 34.7%
- O=S(=O)(c1cn[nH]c1)N1CCCC(O)(CN2CCOCC2)CC1 (stereo not drawn) — lower, 13.125%
- CC(=O)Nc1nc(C(=O)N2CCCC2c2noc(C3CC3)n2)cs1 (stereo not drawn) — lower, 2.3%
- CCCn1ccnc1CN1CCN(C2CCOCC2)CC(C(N)=O)C1 (stereo not drawn) — lower, 20.8%
- CSc1ccc(CN(CCO)C(=O)CCOc2ccccc2)cc1 — lower, 15.7%
- Cc1ccc(C(=O)NCc2cccnc2N(C)C)s1 — lower, -85%
- Cc1oc(C)c(C(=O)NCc2cccnc2N(C)C)c1C — lower, 50.4%
- Cc1ncsc1C(=O)NCc1cccnc1N(C)CCc1ccccn1 — higher, 52.5%
- Cc1ccc(C(=O)NCc2cccnc2N(C)C)o1 — lower, 12.35%
- Cc1ncsc1C(=O)N(Cc1ccccn1)C1CC1 — lower, -2.95%
- Cc1ccsc1C(=O)NCc1cccnc1N(C)CCc1ccccn1 — lower, 9.91%
- Cc1noc(C)c1C(=O)NCc1cccnc1N(C)C — lower, -25.66%
- Cc1nnsc1C(=O)NCc1cccnc1N(C)Cc1ccccc1 — lower, 44.6%
- CCc1nc(C2CCCN2C(=O)Cc2cccs2)no1 (stereo not drawn) — lower, 5.9%
- CSc1ccccc1C(C(=O)O)N(C)CC1CCOCC1 (stereo not drawn) — lower, -0.27%
- CCCc1cc(C(=O)NCCN2CCCS2(=O)=O)[nH]n1 — lower, -40.96%
- O=C(c1cc(Cl)c2c(c1)OCO2)N1CCCC(n2cncn2)C1 (stereo not drawn) — lower, 29.7%
- C[C@@H]1CN(Cc2ccccn2)C[C@]12CCN(Cc1cccnc1)C2=O — lower, -38.1%

From ChEMBL document CHEMBL4513216, “Probing the Open Global Health Chemical Diversity Library for Multistage-Active Starting Points for Next-Generation Antimalarials” (ACS Infect Dis, 2020)
